Source: paper PMC5540273 (PLoS ONE, 2017)

Experiments:
Conditions in all cases: concentration: 1 μM, replicates: in singlicate; n = 1
CSF1R = system: CSF1R
CSK = system: CSK
CSNK1A1L = system: CSNK1A1L
CSNK1A1 = system: CSNK1A1
CSNK1D = system: CSNK1D
CSNK1E = system: CSNK1E
CSNK1G1 = system: CSNK1G1
CSNK1G2 = system: CSNK1G2
CSNK1G3 = system: CSNK1G3
CSNK2A1 = system: CSNK2A1
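Also: KINOMEscan kinase panel screen.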

Compound | %Inh (CSF1R) [%] | %Inh (CSK) [%] | %Inh (CSNK1A1L) [%] | %Inh (CSNK1A1) [%] | %Inh (CSNK1D) [%] | %Inh (CSNK1E) [%] | %Inh (CSNK1G1) [%] | %Inh (CSNK1G2) [%] | %Inh (CSNK1G3) [%] | %Inh (CSNK2A1) [%]
COc1cc2ncn(-c3cc(OCc4ccc(S(C)(=O)=O)cc4)c(C(N)=O)s3)c2cc1OC [GW869979] | 0 | 0 | 0 | 0 | 0 | 13 | 0 | 10 | 3 | 19
COc1cc2nccc(Nc3ccc(OCc4ccc(NC(C)=O)cc4)cc3)c2cc1OC.Cl [GW440135] | 73 | 0 | 15 | 0 | 0 | 16 | 0 | 0 | 15 | 5
Cc1nnc(-c2ccc3ncn(-c4ccc(S(C)=O)cc4)c3c2)o1 (centres unmarked) | 12 | 0 | 14 | 0 | 9 | 8 | 0 | 18 | 24 | 22
Cn1c(=O)c(F)c(Nc2ccc(I)cc2F)c2c(=O)n(OC[C@H](O)CO)cnc21 | 21 | 20 | 0 | 36 | 12 | 25 | 11 | 20 | 4 | 0
COc1cc(Nc2ccnc3ccc(C(F)(F)F)cc23)cc(OC)c1OC [GW577382] | 8 | 3 | 19 | 36 | 21 | 9 | 3 | 0 | 27 | 10
COc1cc(Nc2nccc(N3CCC(NC(=O)C(C)c4ccc(Cl)cc4)C3)n2)cc(OC)c1OC (centres unmarked) [GSK1379757] | 4 | 0 | 0 | 0 | 0 | 18 | 0 | 0 | 25 | 1
Fc1cccc(CSc2nnc(-c3ccc4c(c3)CCO4)o2)c1 | 0 | 0 | 11 | 8 | 0 | 0 | 15 | 10 | 0 | 16
Nc1ncnc2c1ncn2-c1cccc(F)c1 [SKF-97560] | 20 | 0 | 0 | 16 | 26 | 0 | 0 | 13 | 0 | 28
CCn1c(-c2ccoc2)nc2cnccc21 [SB-733887] | 8 | 0 | 0 | 0 | 12 | 3 | 0 | 0 | 4 | 0
COc1ccc(CNC(=O)NC2CCN(c3ccnc(Nc4ccc(F)cc4)n3)C2)cc1 (centres unmarked) [GSK1379706] | 16 | 5 | 12 | 25 | 29 | 15 | 21 | 0 | 23 | 4
CCS(=O)c1ccc(-c2coc3ccc(-c4nnc(C)o4)cc23)cc1 (centres unmarked) | 0 | 19 | 0 | 1 | 0 | 0 | 0 | 0 | 0 | 21
Cc1nnc(-c2ccc(C)c(-c3ccc(C(=O)O)cc3)c2)o1 [GW608005] | 0 | 0 | 0 | 0 | 0 | 8 | 7 | 0 | 9 | 21
Nc1ncnc2c1ncn2-c1cccc2ccccc12 [SKF-97184] | 3 | 0 | 0 | 0 | 0 | 11 | 0 | 0 | 0 | 0
CCn1c(-c2nonc2N)nc2ccccc21 [SB-693162/GW549034] | 0 | 5 | 0 | 6 | 7 | 0 | 0 | 0 | 0 | 21
O=c1cc(N2CCOCC2)nc2n(Cc3ccc(F)c(Cl)c3)ccn12 [GSK2297099] | 26 | 13 | 6 | 0 | 9 | 52 | 12 | 0 | 34 | 1
CN(C)c1cc(-c2ccc3c(N)n[nH]c3c2)nc(N)n1 [GSK2219329] | 2 | 0 | 0 | 0 | 25 | 27 | 0 | 2 | 16 | 0
O=C(Nc1n[nH]c2nc(-c3ccccc3)c(Br)cc12)C1CC1 [SB-708998] | 0 | 0 | 0 | 6 | 0 | 0 | 10 | 2 | 15 | 6
Nc1ncnc2c1ncn2-c1ccc(Cl)cc1 [AH2635] | 11 | 0 | 12 | 0 | 9 | 46 | 0 | 0 | 17 | 0

Compound | %Inh (CSF1R) [%] | %Inh (CSK) [%] | %Inh (CSNK1A1L) [%] | %Inh (CSNK1A1) [%] | %Inh (CSNK1D) [%] | %Inh (CSNK1E) [%] | %Inh (CSNK1G1) [%] | %Inh (CSNK1G2) [%] | %Inh (CSNK1G3) [%] | %Inh (CSNK2A1) [%]
Nc1n[nH]c2nnc(-c3ccccc3)c(-c3ccccc3)c12 [GW554060] | 0 | 0 | 13 | 0 | 0 | 7 | 0 | 0 | 0 | 11
COc1cc2nccc(Nc3cccc(Oc4ccccc4)c3)c2cc1OC.Cl [GW284543] | 0 | 11 | 12 | 0 | 0 | 5 | 0 | 0 | 26 | 0
OCCCNc1nccc(-c2c(-c3cccc(C(F)(F)F)c3)nn3cc(C(F)(F)F)ccc23)n1 [GW630813] | 0 | 0 | 0 | 0 | 36 | 54 | 0 | 0 | 13 | 0
COc1cccc(-n2cnc3c(N)ncnc32)c1 [SKF-97416] | 7 | 8 | 0 | 31 | 12 | 0 | 0 | 0 | 3 | 0
CCc1nc(-c2cccc(C)c2)c(-c2ccncc2)s1 | 0 | 0 | 12 | 58 | 68 | 70 | 0 | 10 | 12 | 4
COC(=O)c1c(-c2ccccc2)c2cc(Br)ccc2c(=O)n1Cc1ccc(NC(=O)CCC(=O)O)cc1 | 9 | 0 | 18 | 16 | 0 | 0 | 0 | 11 | 0 | 11
Cc1nc(N(C)[C@H]2CN(C(=O)CC#N)CC[C@H]2C)c2cc[nH]c2n1 | 13 | 0 | 3 | 0 | 0 | 0 | 5 | 0 | 0 | 0
CCC(=O)c1c(-c2ccccc2)c2cc(Cl)ccc2c(=O)n1Cc1cc(S(C)(=O)=O)n(CC(N)=O)n1 | 0 | 4 | 0 | 0 | 0 | 0 | 0 | 0 | 0 | 0
O=C(Nc1n[nH]c2nc(-c3ccccc3)c(Cl)cc12)C1CC1 [SB-734909] | 28 | 0 | 0 | 0 | 0 | 11 | 0 | 0 | 0 | 31
FC(F)(F)c1ccc(-c2ncn(CCCN3CCOCC3)c2-c2ccncc2)cc1 [SB-217780] | 25 | 18 | 33 | 21 | 0 | 0 | 0 | 0 | 12 | 20
O=C(NCc1cccs1)c1cc(C(=O)c2c(Cl)cccc2Cl)c[nH]1 [GW823670] | 13 | 0 | 0 | 0 | 0 | 0 | 0 | 0 | 0 | 0
COc1cc(Nc2nccc(N3CCC(NC(=O)C4COc5ccccc5O4)C3)n2)cc(OC)c1OC (centres unmarked) [GSK1379761] | 20 | 0 | 0 | 0 | 0 | 0 | 3 | 0 | 2 | 0
COc1cc2ncn(-c3cc(OCc4ccncc4Br)c(C(N)=O)s3)c2cc1OC [GW854278] | 0 | 6 | 10 | 0 | 8 | 0 | 18 | 0 | 0 | 0
COc1cc2ncn(-c3cc(OCCCc4ccccc4)c(C(N)=O)s3)c2cc1OC [GSK205189] | 0 | 0 | 5 | 23 | 1 | 2 | 1 | 2 | 21 | 0
COc1ccc(-c2cc3c(C)nc(N)nc3n([C@H]3CC[C@H](O)CC3)c2=O)cn1 | 0 | 0 | 0 | 13 | 0 | 0 | 0 | 0 | 0 | 0
Cc1ccccc1COc1cc(-n2cnc3cc(Cl)ccc32)sc1C(N)=O [GW813349] | 0 | 0 | 0 | 24 | 1 | 2 | 0 | 7 | 8 | 5
Cc1cccc(-c2nc(Nc3ccc4c(cnn4C)c3)c3ccccc3n2)n1 [GW876731] | 29 | 2 | 0 | 0 | 50 | 37 | 18 | 10 | 0 | 0
